# High-throughput results: PubChem, several laboratories
# NPR1 activator: GC-A stimulated cGMP production enhancers – HEK293 GC-A cells, cGMP TR-FRET, EC30 ANP, primary screen; actives 0.14% (n = 370,000); activation, % at 10 µM; Atrial natriuretic peptide receptor 1 (Homo sapiens), P16066; 0% at EC30 ANP, 100% saturating ANP; AID 1671463, 2021; in the data active = activation above about 40%
# Target sequence (P16066 whole entry, looked up): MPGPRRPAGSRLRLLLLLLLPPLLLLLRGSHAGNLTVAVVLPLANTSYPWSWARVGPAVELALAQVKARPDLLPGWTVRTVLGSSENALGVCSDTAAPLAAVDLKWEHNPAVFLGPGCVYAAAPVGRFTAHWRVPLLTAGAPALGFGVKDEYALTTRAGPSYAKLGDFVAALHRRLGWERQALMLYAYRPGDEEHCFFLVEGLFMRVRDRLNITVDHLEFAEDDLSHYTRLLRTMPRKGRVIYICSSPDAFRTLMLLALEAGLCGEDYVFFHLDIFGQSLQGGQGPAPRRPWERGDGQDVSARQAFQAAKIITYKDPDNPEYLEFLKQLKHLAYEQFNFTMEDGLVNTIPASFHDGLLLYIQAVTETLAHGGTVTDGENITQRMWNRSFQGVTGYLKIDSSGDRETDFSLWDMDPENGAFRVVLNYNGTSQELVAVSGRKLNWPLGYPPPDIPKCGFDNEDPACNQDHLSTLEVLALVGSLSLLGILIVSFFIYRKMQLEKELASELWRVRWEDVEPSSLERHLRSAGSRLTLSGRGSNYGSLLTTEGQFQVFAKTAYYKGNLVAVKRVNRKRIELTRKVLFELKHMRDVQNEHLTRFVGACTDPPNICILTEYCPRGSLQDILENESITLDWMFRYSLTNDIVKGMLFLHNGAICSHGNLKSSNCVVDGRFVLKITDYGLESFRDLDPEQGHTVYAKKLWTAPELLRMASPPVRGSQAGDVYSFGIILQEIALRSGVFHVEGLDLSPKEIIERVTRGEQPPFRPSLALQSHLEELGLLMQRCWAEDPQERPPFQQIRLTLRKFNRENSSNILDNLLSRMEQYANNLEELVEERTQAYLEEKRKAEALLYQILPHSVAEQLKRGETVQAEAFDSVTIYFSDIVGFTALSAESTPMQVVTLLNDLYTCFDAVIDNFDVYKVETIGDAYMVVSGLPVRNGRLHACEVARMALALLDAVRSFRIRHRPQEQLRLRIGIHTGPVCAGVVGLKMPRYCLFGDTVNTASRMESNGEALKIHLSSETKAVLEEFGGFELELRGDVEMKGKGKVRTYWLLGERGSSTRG
# HDAC3 inhib: HDAC3 deacetylase inhibitors, primary screen, biochemical, fluorescence, cell-free homogeneous; inhibition, % at 8.3 µM; actives 0.15% (n = 320,000); Histone deacetylase 3 (Homo sapiens), O15379; recombinant HDAC3, fluorogenic peptide/trypsin coupled; in the data active = inhibition above about 26%, passing the limit was not always enough; inconclusive = no clear call, values can overlap the other calls
# NPR2 activator: human GC-B receptor activators, primary screen, HEK293 GC-B cells, cGMP TR-FRET, EC30 CNP; activation, % at 10 µM; actives 0.11% (n = 370,000); 0% at EC30 CNP, 100% saturating CNP;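 active = activation at 10 µM reaching about 35% in either raw or pattern-adjusted values, limit read from the data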
# ALR H2O2 inh: inhibitors of human ALR sulfhydryl oxidase, primary screen, biochemical, H2O2 detection, HRP-luminol luminescence, single point; purified ALR, DTT oxidation; actives 3.8% (n = 290,000); inhibition, % (test concentration not listed); FAD-linked sulfhydryl oxidase ALR (Homo sapiens), P55789; AID 485317, 2010;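 active = mean replicate inhibition above about 79%, with every replicate also reaching it, limit read from the data; inconclusive = only one of the two criteria met; inactive = mean below limit and not every replicate reaching it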
# * marks the source's active call; other numbers are inactive results; ? = inconclusive; / = no result shown. The entries come from a sample that favours hits as a whole.
SMILES,NPR1 activator,HDAC3 inhib,NPR2 activator,ALR H2O2 inh
COc1ccccc1-c1nnc(Nc2nc3c(OC)cccc3s2)o1,-2.2,-16.3,-5.4,-1.8
CCOC(=O)C1(C)CCCN(C(=O)c2ccc(OC(F)F)cc2)C1 (centres undefined),0.6,/,-2.1,/
COC(=O)/C=C/c1ccc2c(c1)OCO2,0.8,0.5,3.1,-3.3
Cc1cccc(N2CCN(C(=O)C3CCN(S(=O)(=O)c4c(C)noc4C)CC3)CC2C)c1 (centres undefined),-3.5,6.3,-3.4,97.7*
O=S1(=O)C[C@@H](O)[C@@H](Nc2ccc(Cl)cc2)C1,-1.3,-2.6,5.4,97.5*
COc1ccc(C(=O)NNC(=O)COC(=O)c2sccc2C)cc1,-2.1,/,1.4,/
CC1(C)CC(=O)C2=C(C1)NC(=S)C(C#N)C21CCCCC1 (centres undefined),3.0,39.4*,2.3,-2.1
CCN1CCCC1CNC(=O)c1cc(COc2ccc(C)c(C)c2)on1 (centres undefined),1.8,-3.4,1.9,-0.2
Cc1c(Cl)cnc(NC(=O)CSc2nnnn2C)c1Cl,3.3,4.2,-0.3,-3.7
COc1ccc(-c2ccc(CCC(=O)O)o2)cc1,1.4,3.7,-3.0,20.7
COc1cccc2cc(C(=O)C3=C(O)C(=O)N(c4cc(C)on4)C3c3cccs3)oc12 (centres undefined),4.0,1.2,11.4,97.7*
CCOC(=O)c1nnc(-c2cccs2)nc1Oc1ccc(Cl)cc1,5.4,-0.1,1.5,91.9*
CCOc1ccc(C2C(C(=O)c3ccc(C)o3)=C(O)C(=O)N2c2nc(C)c(C(=O)OC)s2)cc1 (centres undefined),44.4*,5.6,-8.7,97.4*
CNC(=O)c1c(NC(=O)c2cccc(C)c2)sc2c1CCC2,-2.5,7.1,-9.2,95.2*
O=c1cc(O)n(C2CCCCCC2)c(=O)[nH]1,1.0,5.6,-1.8,-33.0
COC(=O)C1=C(C)NC2=C(C(=O)CCC2)C1c1ccc(-c2ccsc2C(=O)OC)o1 (centres undefined),-8.0,32.5*,-7.7,-17.6
CCN1/C(=C2\C(=O)N(C)C(=S)N2c2ccccc2)C=Cc2ccccc21,-1.1,6.8,-1.3,98.3*
COCCCN(CC(=O)O)S(=O)(=O)c1cccc(Cl)c1,-0.3,-3.1,3.9,-18.8
CCN1CCN(C(=O)c2ccc3c(Cl)c4c(nc3c2)CCCC4)CC1,4.5,3.6,0.7,97.9*
O=C(NCc1ccccc1)[C@@H]1CCCN1C(=O)[C@@H]1CCCN1C(=O)c1cccc2ccccc12,-0.4,/,5.4,/
O=C(N/N=C/c1cccc(Br)c1)C1CC(=O)N(c2ccccc2)C1 (centres undefined),-1.2,1.7,-11.7,2.4
CCOc1cc(/C=C2/NC(=O)NC2=O)cc([N+](=O)[O-])c1O,-11.4,3.4,-3.0,93.8*
Cc1cccc(NC(=O)C2CCN(S(=O)(=O)c3cccc4cccnc34)CC2)n1,-0.2,0.2,-12.6,27.2
Clc1ccc(-c2csc(NCC3CCCO3)n2)cc1 (centres undefined),1.1,/,0.5,/
Cc1ccc(Cl)cc1N1CCN(C(=O)c2cn(C)c(=O)c3c2c2ccccc2n3C)CC1,-3.0,-6.7,-0.3,/
SMILES,NPR1 activator,HDAC3 inhib,NPR2 activator,ALR H2O2 inh
CC(C)n1c(-c2ccc(C(C)(C)C)cc2)n[nH]c1=S,3.3,2.4,4.5,82.4*
CCN(CC(=O)Nc1c(F)cccc1F)C(=O)c1cccnc1Sc1ccccc1,1.2,-10.3,0.7,-24.4
CC(=O)Nc1ccc(SCC(=O)Nc2oc(C)c3c(C)n[nH]c(=O)c23)cc1,-0.8,8.9,4.4,98.7*
Nc1cc(S(=O)(=O)Nc2ccccc2Cl)ccc1N1CCCC1,-1.5,-0.9,-3.7,98.5*
Nc1nc(C2CC2)c(Sc2sc(N)nc2C2CC2)s1,-0.5,-4.4,1.5,99.0*
CCOC(=O)N1C(=O)C[C@](Sc2ccc(OC)cc2)(C(=O)N2CCCC2)[C@H]1c1ccc(OC)cc1,-4.3,/,-0.4,/
COC(=O)c1sc(NC(=O)CN2CCN(c3cccc(Cl)c3)CC2)c(C(=O)OC)c1C,2.2,/,7.8,/
Cc1cccnc1NC(=O)C1CCN(S(=O)(=O)c2ccc3c(c2)CCC(=O)N3)CC1,1.3,0.7,2.3,89.8*
CN(C)c1ccc(CNC(=O)C2CCN(S(=O)(=O)c3ccc4c(c3)CCC(=O)N4)CC2)cc1,/,2.7,/,91.3*
C/C(=N\N(Cc1ccccc1)c1ccccc1)c1cccnc1,-11.5,-0.7,-2.4,98.5*
CC1CCC/C(=N/Nc2nc3ccccc3s2)C1 (centres undefined),0.3,7.5,-12.3,96.7*
Cc1nnc(SCC(=O)Nc2sc3c(c2C#N)CCCC3)[nH]c1=O,3.6,4.2,2.7,97.8*
COc1ccc(S(=O)(=O)Cc2ccc(C(=O)N3CCCC3)o2)cc1,3.1,-10.0,-8.4,93.7*
Cc1ccc(-n2c(-c3nn(C)cc3Cl)n[nH]c2=S)cc1,0.7,6.0,-6.3,58.4
O=C(NCc1ccc(C(=O)N2CCCC2)cc1)c1cccc(Br)c1,2.4,/,7.5,/
CCc1ccc(CCNC(=O)OC2CC3CC2[C@H]2CCCCN2[C@H]3Cc2ccccc2)cc1 (some centres undefined),-6.9,/,2.2,/
CC(C)(C)c1ccccc1OCCCCCNCCO,-2.0,0.5,1.0,-8.5
O=C(CC1C=Cc2ccccc2N1C(=O)c1ccccc1)c1ccccc1 (centres undefined),-9.3,/,0.8,-63.6
CCc1nc(SCC(=O)c2ccccc2)c2ccccc2n1,1.7,2.5,0.6,98.8*
CCCC(C)C(=O)NC1CCCCN(Cc2ccc(C)cc2)C1=O (centres undefined),4.5,/,5.8,/
O=C(NC(=S)NNC(=O)c1cccs1)c1ccc(Br)o1,1.2,6.1,2.2,98.7*
O=c1cc(CO)oc(CN2CCN(c3ccccc3)CC2)c1O,0.6,4.8,-9.4,98.1*
O=C(O)CCSCC(=O)c1ccc2c(c1)OCCO2,-2.5,-4.1,-3.9,98.2*
NCCCCCc1nnc(SCc2cccc(Cl)c2)o1,-0.6,?,2.0,-8.8
O=C(CSc1ncnc2scc(-c3ccc(F)cc3)c12)c1ccc2c(c1)OCCO2,5.2,81.2*,5.6,-3.3
SMILES,NPR1 activator,HDAC3 inhib,NPR2 activator,ALR H2O2 inh
COc1ccc(CNC(=O)c2ccc(-n3ccnc3)c3ccoc23)cc1OC,7.1,/,4.1,/
Cc1nnc(SCC(=O)N/N=C/c2cc(Cl)c(O)c(Cl)c2)s1,-0.6,4.0,-1.2,82.1*
CC1=C(C(=O)N2CCOCC2)CC(CC(=O)NCCCCc2ccccc2)C(=O)N1CCC1=CCCCC1 (centres undefined),0.6,/,-1.1,/
O=C(O)CCc1nnc(SCC(=O)Nc2cccc(C(F)(F)F)c2)[nH]c1=O,-1.0,1.4,-0.2,99.1*
COc1ccc(Nc2ccccc2C(=O)O)cc1,3.5,0.6,11.9,98.8*
Cc1oc(-c2ccc(Cl)cc2)nc1CS(=O)CC(=O)NC1CCCCCC1 (centres undefined),1.0,-6.6,-1.2,-7.7
Cc1cc(-c2nnc(SCC(=O)Nc3cccc(F)c3)n2N)n[nH]1,1.0,-2.3,-1.2,-3.5
